The values below come from PubChem BioAssay AID489012 (National Center for Advancing Translational Sciences (NCATS), 2010).

The structures appear in SMILES notation. Records with an inconclusive call do not appear. Unmarked numbers belong to inactive results. The source made the active and inactive calls. Calls come from the whole dose curve; as a rule, active = well fitted activation curve with a large enough effect; inconclusive = small, poorly fitted or top-dose-only effect; inactive = no such curve, though single readings can be large or run the other way.
Potency is the fitted concentration of half-maximal effect.

The target of this experiment is Relaxin receptor 1 (Homo sapiens) (UniProt Q9HBX9). Nature of the experiment: qHTS Assay for Agonists of the Relaxin Receptor RXFP1: RXFP1 Hit Validation.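 For activation: cAMP rise lowers the TR-FRET signal in lysed cells with PDE4 inhibitor present; 0% = buffer-only basal and 100% = 29 nM porcine relaxin.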 Note: nearly all actives have a fitted effect of over 65% in size. Particulars: HEK293T-RXFP1 cAMP TR-FRET, 30 min; series mostly up to 115 µM; activation: at the top concentration.
Sequence of Relaxin receptor 1 (Homo sapiens) (Q9HBX9 whole entry, looked up): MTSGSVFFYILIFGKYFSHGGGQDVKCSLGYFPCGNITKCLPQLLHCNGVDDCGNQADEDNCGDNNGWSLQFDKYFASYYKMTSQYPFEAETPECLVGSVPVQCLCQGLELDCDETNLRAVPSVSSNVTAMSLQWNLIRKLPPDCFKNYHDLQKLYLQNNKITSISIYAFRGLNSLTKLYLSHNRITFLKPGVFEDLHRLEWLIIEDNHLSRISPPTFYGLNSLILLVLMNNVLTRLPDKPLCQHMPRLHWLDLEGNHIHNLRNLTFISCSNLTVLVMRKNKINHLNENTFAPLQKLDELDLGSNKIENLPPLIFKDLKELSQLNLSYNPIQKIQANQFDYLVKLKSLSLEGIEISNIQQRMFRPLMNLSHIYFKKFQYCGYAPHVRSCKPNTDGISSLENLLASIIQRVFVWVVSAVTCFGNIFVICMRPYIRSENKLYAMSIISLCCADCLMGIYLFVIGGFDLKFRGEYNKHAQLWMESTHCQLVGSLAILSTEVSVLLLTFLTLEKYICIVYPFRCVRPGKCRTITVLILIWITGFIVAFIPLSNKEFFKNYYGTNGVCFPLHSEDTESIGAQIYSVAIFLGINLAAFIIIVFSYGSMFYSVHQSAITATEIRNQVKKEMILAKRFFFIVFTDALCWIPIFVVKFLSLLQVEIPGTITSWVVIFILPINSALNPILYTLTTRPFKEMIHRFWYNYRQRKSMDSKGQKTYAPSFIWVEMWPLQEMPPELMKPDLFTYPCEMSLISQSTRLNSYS
As to `O=C(Nc1ccccc1C(=O)N1CCNCC1)c1ccco1`, the “activation” value was -3.15% [at 125 µM]. On to `COc1ccc(OC)c(CNC(=O)C2CCN(C(=O)N(C)C)CC2)c1`, for which the “activation” value was -4.27%. For the molecule `CCC(=O)Nc1ccc(-n2nnnc2SCC(=O)NNC(=O)c2ccco2)cc1`, the “activation” value is -4.13%. `CC1(C)Cc2c(sc3c2c2ncnn2c2nnc(SCC(=O)NCc4ccco4)n32)CO1`: the Potency is 6.16 µM (active). Turning to `O=S(=O)(c1cccc(-c2cn3cccnc3n2)c1)N1CCOCC1`, the Potency was 27.5 µM (active). `Cc1ccc(C(=O)Nc2ccccc2C(=O)NCc2ccco2)cc1`: the “activation” value was 18.8% [at 125 µM]. Consider `O=C(Nc1ccccc1C(=O)NCc1ccco1)c1ccccc1`, for which the “activation” value was 16.5% [at 125 µM]. The same measure, in the same setting: to `CC(C)n1cnc2c(N(C)c3cccc(Cl)c3)nc(N(CCO)CCO)nc21` belongs -5.98%.

As for `CC1(C)Cc2c(sc3ncnc(NN)c23)CO1`, the “activation” value is 25.2% [at 45 µM].

As for `O=C(Nc1ccccc1C(=O)Nc1ccccc1C(=O)NCc1ccco1)c1ccco1`, the Potency is 21.9 µM (active).

As for `Cc1ccc(CN(C)C(=O)c2ccc3c(c2)NC(=O)CS3)o1`, the “activation” value is -29.9%. Consider `Cc1ccc(Cl)cc1NC(=O)CCCN1C(=O)c2cccnc2C1=O`, for which the “activation” value was 22.7%. As for `CCN(CC)CCCN1C=C2C(=O)C(C)(OC(=O)C3CCCC3)C(=O)C=C2C=C1c1ccsc1` (stereo not given), the “activation” value was -3.64%. For `Cc1cc2c(SCC(=O)NCC3CCCO3)ncnc2s1` (stereo not given), the “activation” value was 25.2%. Turning to `C=CCNc1ncnc2c1ncn2C1OC(CO)C(O)C1O` (stereo not given), the “activation” value is -29.1%. `NCCNC(=O)Cc1ccc(NC(=O)Cc2ccc(Nc3ncnc4c3ncn4[C@@H]3O[C@H](CO)[C@@H](O)[C@H]3O)cc2)cc1`: the Potency is 1.23 µM (active). Regarding `C=C[C@@]1(C)CC(=O)[C@]2(O)[C@@]3(C)[C@@H](O)CCC(C)(C)[C@@H]3[C@H](O)[C@H](OC(C)=O)[C@@]2(C)O1`, the Potency is 0.0388 µM (active). On to `Cc1nn(CC(=O)NCCN2CCOCC2)c(=O)c2cc3sccc3n12`, for which the “activation” value is 18.1%. Regarding `N#Cc1c(N)nc(SCC(=O)C23CC4CC(CC(C4)C2)C3)c(C#N)c1-c1ccc(Cl)cc1`, the Potency was 9.74 µM (active). As for `CC(=O)CCCCn1c(=O)c2c(ncn2C)n(C)c1=O`, the “activation” value is 27.5%. Take `COC(=O)Cn1cnc2c(C#N)c3n(c2c1=O)CCCC3`: the Potency is 24.5 µM (active). For the molecule `CCc1nn(CC(=O)NCCCN2CCOCC2)c(=O)c2cc3sccc3n12`, the “activation” value was 27.9%. Turning to `Nc1c(Cl)cc(-c2[nH]c3cc(C(=O)NCCO)ccc3c(=O)c2O)cc1Cl`, the Potency was 34.6 µM (active).

Take `Cc1cccn2c(=O)c3cc(C(=O)NC4CCCC4)c(=N)n(CCCN4CCOCC4)c3nc12`: the “activation” value is 22.6%. With `CC(=O)c1sc(NC(=O)C(C)C)nc1C`, the Potency was 15.4 µM (active). Turning to `Cc1cc(C)n(C(=O)CCCn2cc([N+](=O)[O-])cn2)n1`, the “activation” value was 28%.

Take `O=C(Nc1cccc(C(F)(F)F)c1)c1ccccc1NC(=O)C1CCCCC1`: the Potency was 11.9 µM (active). `CC(=O)C1C(c2ccccc2)c2c(noc2C)CC1(C)O` (stereo not given): the “activation” value is -2.95%. With `Cc1ccnc(NS(=O)(=O)c2ccc(N3C(=O)c4ccccc4C3=O)cc2)n1`, the Potency is 18.8 µM (active).

Regarding `S=c1nc[nH]c2c1[nH]c1ccccc12`, the Potency was 6.9 µM (active). In the case of `Cc1cccc(N2C(=O)C(O)=C(C(=O)c3cccs3)C2c2ccc(C(C)C)cc2)n1` (stereo not given), the “activation” value is 22%.

Consider `COc1ccc(/C=C2/SC(=O)N(CC(=O)Nc3cc(C)on3)C2=O)cc1OC`, for which the “activation” value was -68%. On to `O=C(Nc1ccccc1C(=O)NCCc1ccccc1)c1ccco1`, for which the “activation” value is -11.1% [at 125 µM]. Take `Nc1ncnc2c1ncn2C1OC(CO)C(O)C1O` (stereo not given): the Potency is 1.74 µM (active). Same read-out and setting: to `CCc1nnc(NC(=O)CSc2nc(C)nc3c2c(=O)n(C)c(=O)n3C)s1` belongs 17.3 µM (active).
